From PubChem BioAssay (NCATS) come the findings set out here.

Values without a mark were called inactive. Results filed as inconclusive are left out. The source made the active and inactive calls. Unless noted, calls come from the whole dose curve; as a rule, active = well fitted curve in the direction sought with a large enough effect; inconclusive = small, poorly fitted or top-dose-only effect, or another doubt; inactive = no such curve, though single readings can be large; an effect the other way counts as inactive or inconclusive.

Assay [1] is described as follows: Cytometric Cell-Based qHTS for Inhibitors of the mTORC1 Signaling Pathway in MEF (Tsc2-/-, p53-/-) Cells (AID 2660).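 Note: percent of cells above a phospho-rpS6 to PI ratio cutoff in each well.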 The method in brief:
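Tsc2-/-, p53-/- MEFs (empty vector) exposed to compound 24 h at 37 C, fixed, stained with Alexa-488 anti-phospho-rpS6 Ser235/236 and propidium iodide. Acumen laser scanning; phospho-S6/PI ratio thresholded against 7.5 nM rapamycin, reported as % positive cells.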

Assay [2] is described as follows: High Content Imaging Cell-Based qHTS for Inhibitors of the mTORC1 Signaling Pathway in MEF (Tsc2-/-, p53-/-) Cells (AID 2666).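 Note: percent of cells scored positive for phospho-rpS6 Ser235/236 immunostaining by imaging.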 Conditions: at 38.3 µM (top of the series). In outline:
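Read-out: % positive cells per well, with thresholds from highest- and lowest-signal wells, based on phospho-rpS6 (Ser235/236) intensity normalized to Hoechst nuclear stain. Cells: Tsc2-/-, p53-/- MEFs carrying empty vector; compound 24 hrs, 37 degree Celsius.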
(qHTS replaces the single test concentration by a dilution series.)

The nature of assay [3]: High Content Imaging Cell-Based qHTS for Inhibitors of the mTORC1 Signaling Pathway in MEF Cells (AID 2667). Note: potency is the fitted concentration of half-maximal effect. In outline: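 MEF (Tsc2-/-, p53-/-, WT Tsc2 re-expressed); cpd 24 h, 37 °C; PFA fix; Alexa-488 anti-p-rpS6 Ser235/236, PI, Hoechst; IN Cell imaging; Hoechst/Alexa-488 intensity ratio; % active cells, thresholds set from rapamycin and DMSO wells.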
Assay [4] in a line: Cytometry Cell-Based qHTS for Inhibitors of the mTORC1 Signaling Pathway in MEF cells (AID 2668). Note: potency is the fitted concentration of half-maximal effect. In outline:
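Pathway inhibition in WT Tsc2-rescued Tsc2-/-, p53-/- MEFs is measured as the Alexa-488 phospho-rpS6 to propidium iodide intensity ratio after 24 hrs of compound at 37 degree Celsius. PI-stained cell number gives viability.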

Assay [5] concerns the target Ubiquitin carboxyl-terminal hydrolase 2 (Homo sapiens) (UniProt O75604). Briefly: qHTS Validation Assay for Inhibitors of Ubiquitin-specific Protease USP2a Using CHOP2 as the Reporter (AID 463106). The method in brief:
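USP2 core (10nM final) was preincubated with compound for 30min at RT in 20mM Tris-HCl pH 8.0, 2mM CaCl2, 2mM beta-mercaptoethanol, 0.05% CHAPS. Ub-CHOP2 and reporter substrate (25nM each) were added, and fluorescence (Ex 485/Em 531nm) was read after 60min.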

In assay [6] the target is Tumor susceptibility gene 101 protein (Homo sapiens) (UniProt Q99816). Description: qHTS Validation Assay for Iinhibitors of HIV-1 Budding by Blocking the Interaction of PTAP/TSG101 (AID 485342; calls by dose curve). In outline:
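Fluorescence anisotropy measured PTAP-Tsg101 interaction. Final concentrations were 10 uM protein domain and 50 nM labeled peptide, equilibrated 20 min at room temperature.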

Assay [7] deals with Beta-2 adrenergic receptor (Homo sapiens) (UniProt P07550). Description: qHTS validation assay of beta-arrestin-biased ligands of beta2-adrenergic receptor (AID 485366). In outline:
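Tango cells expressing recombinant beta2-AR and beta-arrestin with tTA-driven luciferase, in DMEM with 1% FBS. Compounds were titrated up to 46 microM for 18 hr at 37 degrees C. Luminescence was read 15 min after substrate; curves were fitted and class-assigned.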

Assay [8] addresses Thioredoxin reductase 1, cytoplasmic (Rattus norvegicus) (UniProt O89049). Briefly: qHTS Assay for Substrates of Mammalian Selenoprotein Thioredoxin Reductase 1 (TrxR1) (AID 488772).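 Note: NADPH fluorescence in the first read after selenite addition and not the 8 min delta; a drop in NADPH fluorescence below the no-compound background marks a TrxR1 substrate.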 In outline:
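Quantitative HTS in Tris-HCl buffer at pH 7.5 with EDTA and Tween-20, using rat TrxR1, 400 uM NADPH and 400 uM selenite (final). A fall in initial NADPH fluorescence relative to background marked substrate behaviour.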

The target is the same in assay [9]. Briefly: qHTS Assay for Inhibitors of Mammalian Selenoprotein Thioredoxin Reductase 1 (TrxR1) (AID 488773).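 Note: drop in NADPH fluorescence over an 8 min run after selenite addition; nearly all actives have a fitted effect of over 40% in size.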 The conditions noted are these: Potency: inhibition. The method in brief: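 Steps: enzyme (90 nM) plus NADPH (400 uM final), 5 min at ~22 deg C; compound added, 15 min; selenite (400 uM final) added; fluorescence followed for 8 min. Concentration-response curves derived from the normalized delta values.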

Assay [10] concerns the target Flap endonuclease 1 (Homo sapiens) (UniProt P39748). Description: qHTS Validation Assay for the Inhibitors of Human Flap endonuclease 1 (FEN1) (AID 488816). In outline: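 FEN1, dispensed as a 10 nM reagent, was preincubated with pin-transferred compounds for 15 min at room temperature before substrate was added (50 nM final). Plates were read at 0 and 15 min, and a four-parameter Hill equation was fitted to the concentration-response data.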

Assay [11] concerns the target M-phase phosphoprotein 8 (Homo sapiens) (UniProt Q99549). Briefly: qHTS Validation Assay for Inhibitors for MPP8 Chromodomain Interactions with Methylated Histone Tails (AID 488949). Note: potency is the fitted concentration of half-maximal effect; nearly all actives have a fitted effect of over 55% in size. In outline:
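Disruption of the preformed MPP8–trimethyl-H3K9 peptide complex (both 50 nM, 30 min, RT) is measured after 30 min compound exposure, using AlphaScreen proximity beads; aurintricarboxylic acid titration serves as plate control.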

Assay [12] addresses Methanococcus maripaludis chaperonin (MmCpn) (UniProt Q6LX38). Description: High-Throughput Screening for Modulators of Cytosolic Chaperonin Activity: MmCpn Primary Screen (AID 488978).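 Note: 50 nM MmCpn enzyme hydrolysing 30 µM ATP at 37 °C.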 The method in brief: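 Measures ATPase turnover of the M. maripaludis chaperonin (50 nM final) against 30 uM ATP over 10 min at 37C, with compound added 5 min beforehand at room temperature. ADP is quantified by HTRF immunodetection.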

Assay [13] has as its target D(1A) dopamine receptor (Homo sapiens) (UniProt P21728). Description: HTS Assay for Allosteric Agonists of the Human D1 Dopamine Receptor: Primary Screen for Agonists (AID 488981). The method in brief: (§1)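 Tetracycline-induced HEK293 T-REx cells force-coupled to calcium signalling were incubated overnight at 30 C and dye-loaded at room temperature. Calcium flux over 180 s after compound addition flagged agonists; a further 180 s read after EC20 dopamine flagged potentiators.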

For assay [14] the target is unchanged. Briefly: HTS Assay for Allosteric Agonists of the Human D1 Dopamine Receptor: Primary Screen for Potentiators (AID 488982). The method in brief: as §1
The target is the same in assay [15]. Briefly: HTS Assay for Allosteric Agonists of the Human D1 Dopamine Receptor: Primary Screen for Antagonists (AID 488983).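 Note: calcium flux response to an EC80 dopamine challenge measured with no-wash dye; nearly all actives have a fitted effect of over 65% in size.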 In outline:
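Cells are induced with tetracycline and incubated overnight at 30 C, then loaded with calcium dye for 30 to 90 minutes at room temperature. Compound addition is followed by a 180 s read, then an EC80 dopamine addition and another 180 s read.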

A short description of assay [16]: Validation screen for small molecules that induce genotoxicity in human embryonic kidney (HEK293T) cells expressing luciferase-tagged ELG1 (AID 493106). In outline: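 Luminescence from an ELG1-luciferase fusion serves as the read-out, rising when genetic stress elevates ELG1 protein. HEK293T reporter cells (2,000 per well) received 23 nL compound, incubated 16 hr at 37 °C, then ONE-Glo for 30 min at room temperature.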

The target of assay [17] is ATPase family AAA domain-containing protein 5 (Homo sapiens) (UniProt Q96QE3). Description: Validation screen for small molecules that inhibit ELG1-dependent DNA repair in human embryonic kidney (HEK293T) cells expressing luciferase-tagged ELG1 (AID 493107). Note: potency is the fitted concentration of half-maximal effect; nearly all actives have a fitted effect of over 70% in size. The method in brief: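 Luminescence from ONE-Glo, developed 30 min at room temperature, served as read-out of ELG1-luciferase levels. Beforehand, reporter HEK293T cells received 5-fluorouridine plus test compound for 16 hr at 37 °C.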

A short description of assay [18]: qHTS for Inhibitors of Cell Surface uPA Generation: Validation Assay (AID 493164). In outline:
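RAW 264.7 cells (4000/well) were plated overnight, then exposed for 18 h at 37 C, 5% CO2 to compounds in a 7-point 1:5 titration (2.45 nM–38.3 uM final). Intracellular ATP was read by ATP-Lite luminescence.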

Assay [19] concerns the target Peptidyl-prolyl cis-trans isomerase NIMA-interacting 1 (Homo sapiens) (UniProt Q13526). Briefly: qHTS Validation Assay to Find Inhibitors of Pin1 (AID 504536; active = well fitted inhibition curve with a large enough effect in the polarisation, with a control signal flat, not every such curve was filed as active; the % refers to the polarisation). In outline: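 Fluorescence polarization competition: compounds (titration) displace HiFluor-488-labeled Pin1-1b peptide from Pin1 (0.3 uM final) in pH 7.5 HEPES buffer with DTT, 10 min at room temperature; %Activity normalized to no-enzyme wells, curves fitted.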

The nature of assay [20]: qHTS for Inhibitors of ATXN expression: Validation of Cytotoxic Assay (AID 588349). Note: potency is the fitted concentration of half-maximal effect. In outline:
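Read-out: ATP-based luminescence (CellTiter Glo) reflecting viability of HEK293 cells after 72 hr incubation at 37 degrees C with a concentration series of each compound.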

Assay [21] in a line: qHTS for Inhibitors of ATXN expression: Validation (AID 588378). Note: potency is the fitted concentration of half-maximal effect; nearly all actives have a fitted effect of over 75% in size. In outline:
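Validation of ATXN2 expression inhibitors uses a cell-based luciferase fusion reporter in HEK293 cells, with 24 h compound exposure and paired viability (fluorescence) and reporter (luminescence) end-point reads.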

Assay [22] is described as follows: qHTS of Trypanosoma Brucei Inhibitors: LOPAC Validation (AID 624147). The method in brief:
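Quantitative HTS: titrated library compounds versus trypanosomal pyruvate kinase in TEA buffer (pH 7.2) containing KCl, MgCl2, BSA and Tween-20. Reactions were initiated with ADP, 130 uM final. Kinase-Glo Plus luminescence was read after 45 min at RT.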

In assay [23] the target is Glucagon-like peptide 1 receptor (Homo sapiens) (UniProt P43220). Briefly: qHTS of GLP-1 Receptor Agonists: LOPAC Validation (AID 624148).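 Note: higher luminescence signal means agonism.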 The method in brief:
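HEK293 cells stably co-expressing a cAMP-responsive luciferase reporter and a hypersensitive GLP-1R were plated 12 h at 37 °C and exposed to compounds for 4-6 hr at 37 °C, 5% CO2. Luminescence was read 12 min after adding detection reagent.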

D(1A) dopamine receptor (Homo sapiens), sequence (P21728 whole entry, looked up): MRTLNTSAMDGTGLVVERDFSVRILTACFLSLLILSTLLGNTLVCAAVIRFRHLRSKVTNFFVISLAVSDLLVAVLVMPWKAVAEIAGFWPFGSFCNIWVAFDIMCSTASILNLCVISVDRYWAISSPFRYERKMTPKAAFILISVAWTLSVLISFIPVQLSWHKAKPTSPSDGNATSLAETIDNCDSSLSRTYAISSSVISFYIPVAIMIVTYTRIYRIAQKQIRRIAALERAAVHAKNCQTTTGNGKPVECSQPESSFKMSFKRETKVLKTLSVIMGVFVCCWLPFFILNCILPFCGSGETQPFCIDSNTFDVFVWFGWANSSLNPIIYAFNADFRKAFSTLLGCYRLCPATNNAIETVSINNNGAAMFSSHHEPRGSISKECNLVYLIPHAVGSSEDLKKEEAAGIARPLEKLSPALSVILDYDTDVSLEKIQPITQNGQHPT
Thioredoxin reductase 1, cytoplasmic (Rattus norvegicus), sequence (O89049 whole entry, looked up): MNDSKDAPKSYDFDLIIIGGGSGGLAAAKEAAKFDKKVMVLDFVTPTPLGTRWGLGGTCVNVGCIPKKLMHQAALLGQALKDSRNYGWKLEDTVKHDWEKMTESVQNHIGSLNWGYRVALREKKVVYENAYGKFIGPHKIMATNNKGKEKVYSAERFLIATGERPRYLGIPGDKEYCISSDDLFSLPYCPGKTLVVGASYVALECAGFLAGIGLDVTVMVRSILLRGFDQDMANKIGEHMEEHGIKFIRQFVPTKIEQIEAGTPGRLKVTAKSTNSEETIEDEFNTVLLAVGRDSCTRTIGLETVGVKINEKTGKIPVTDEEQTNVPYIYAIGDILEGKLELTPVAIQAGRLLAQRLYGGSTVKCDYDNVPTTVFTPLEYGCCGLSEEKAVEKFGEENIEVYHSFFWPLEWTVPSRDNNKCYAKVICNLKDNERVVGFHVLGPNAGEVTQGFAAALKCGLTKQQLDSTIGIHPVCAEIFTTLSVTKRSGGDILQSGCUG
Tumor susceptibility gene 101 protein (Homo sapiens), sequence (Q99816 whole entry, looked up, the tested form may be a part): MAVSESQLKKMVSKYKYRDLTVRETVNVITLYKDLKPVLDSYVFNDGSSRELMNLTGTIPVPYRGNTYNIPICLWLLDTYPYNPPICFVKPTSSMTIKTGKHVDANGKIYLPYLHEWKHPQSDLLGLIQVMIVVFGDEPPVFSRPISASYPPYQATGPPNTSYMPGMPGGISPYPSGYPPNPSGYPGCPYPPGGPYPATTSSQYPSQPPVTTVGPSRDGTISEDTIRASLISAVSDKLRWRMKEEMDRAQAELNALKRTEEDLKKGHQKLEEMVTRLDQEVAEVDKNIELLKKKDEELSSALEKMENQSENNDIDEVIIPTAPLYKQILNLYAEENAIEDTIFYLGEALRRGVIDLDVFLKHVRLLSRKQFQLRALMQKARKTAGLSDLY
Beta-2 adrenergic receptor (Homo sapiens), sequence (P07550 whole entry, looked up): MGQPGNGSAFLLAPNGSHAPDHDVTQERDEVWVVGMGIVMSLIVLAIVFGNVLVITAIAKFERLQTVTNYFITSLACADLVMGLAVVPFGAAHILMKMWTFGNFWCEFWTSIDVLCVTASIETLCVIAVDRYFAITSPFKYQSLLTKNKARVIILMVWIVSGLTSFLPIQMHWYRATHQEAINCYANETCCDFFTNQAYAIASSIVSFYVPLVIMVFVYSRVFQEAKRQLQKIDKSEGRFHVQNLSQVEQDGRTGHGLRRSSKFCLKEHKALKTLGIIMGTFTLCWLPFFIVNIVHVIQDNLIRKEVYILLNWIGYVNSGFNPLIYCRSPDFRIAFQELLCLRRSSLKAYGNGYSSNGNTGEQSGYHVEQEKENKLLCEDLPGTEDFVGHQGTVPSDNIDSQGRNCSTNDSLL
Methanococcus maripaludis chaperonin (MmCpn), sequence (Q6LX38 1-543): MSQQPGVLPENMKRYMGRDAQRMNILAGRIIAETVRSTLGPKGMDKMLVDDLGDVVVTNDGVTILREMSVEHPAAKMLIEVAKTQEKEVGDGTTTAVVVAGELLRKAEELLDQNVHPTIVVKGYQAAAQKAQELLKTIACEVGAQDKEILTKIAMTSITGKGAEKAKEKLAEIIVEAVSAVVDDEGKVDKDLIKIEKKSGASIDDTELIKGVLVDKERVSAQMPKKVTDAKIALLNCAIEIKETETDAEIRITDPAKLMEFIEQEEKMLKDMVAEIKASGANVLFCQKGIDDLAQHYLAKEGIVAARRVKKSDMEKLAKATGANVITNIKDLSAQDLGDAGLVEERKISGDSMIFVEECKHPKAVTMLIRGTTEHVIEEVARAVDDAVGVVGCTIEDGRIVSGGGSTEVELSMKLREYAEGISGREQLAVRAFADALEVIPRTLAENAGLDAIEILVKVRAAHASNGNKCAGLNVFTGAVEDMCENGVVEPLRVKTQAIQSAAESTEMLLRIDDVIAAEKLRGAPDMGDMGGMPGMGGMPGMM
M-phase phosphoprotein 8 (Homo sapiens), sequence (Q99549 whole entry, looked up): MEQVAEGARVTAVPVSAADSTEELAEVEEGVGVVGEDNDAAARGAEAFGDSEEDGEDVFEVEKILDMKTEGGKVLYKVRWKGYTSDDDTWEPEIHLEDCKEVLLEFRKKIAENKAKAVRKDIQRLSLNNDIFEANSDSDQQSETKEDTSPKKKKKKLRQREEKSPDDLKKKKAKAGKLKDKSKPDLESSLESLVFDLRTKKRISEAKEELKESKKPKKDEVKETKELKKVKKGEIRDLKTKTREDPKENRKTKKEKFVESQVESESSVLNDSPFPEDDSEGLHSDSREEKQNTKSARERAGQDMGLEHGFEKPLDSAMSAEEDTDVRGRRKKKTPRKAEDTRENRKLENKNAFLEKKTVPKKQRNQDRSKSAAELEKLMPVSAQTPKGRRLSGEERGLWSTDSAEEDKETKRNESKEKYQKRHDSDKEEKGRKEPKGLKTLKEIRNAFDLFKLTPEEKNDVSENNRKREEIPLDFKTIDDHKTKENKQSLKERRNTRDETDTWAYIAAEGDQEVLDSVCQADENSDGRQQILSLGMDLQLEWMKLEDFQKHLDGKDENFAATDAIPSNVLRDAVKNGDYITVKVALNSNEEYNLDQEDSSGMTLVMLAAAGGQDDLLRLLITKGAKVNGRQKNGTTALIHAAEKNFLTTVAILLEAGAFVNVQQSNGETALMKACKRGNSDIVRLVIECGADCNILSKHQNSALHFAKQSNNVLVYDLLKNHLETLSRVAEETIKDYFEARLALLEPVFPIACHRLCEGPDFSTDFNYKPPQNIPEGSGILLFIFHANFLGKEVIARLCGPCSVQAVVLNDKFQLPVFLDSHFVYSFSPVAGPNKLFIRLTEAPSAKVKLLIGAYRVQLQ
Glucagon-like peptide 1 receptor (Homo sapiens), sequence (P43220 whole entry, looked up): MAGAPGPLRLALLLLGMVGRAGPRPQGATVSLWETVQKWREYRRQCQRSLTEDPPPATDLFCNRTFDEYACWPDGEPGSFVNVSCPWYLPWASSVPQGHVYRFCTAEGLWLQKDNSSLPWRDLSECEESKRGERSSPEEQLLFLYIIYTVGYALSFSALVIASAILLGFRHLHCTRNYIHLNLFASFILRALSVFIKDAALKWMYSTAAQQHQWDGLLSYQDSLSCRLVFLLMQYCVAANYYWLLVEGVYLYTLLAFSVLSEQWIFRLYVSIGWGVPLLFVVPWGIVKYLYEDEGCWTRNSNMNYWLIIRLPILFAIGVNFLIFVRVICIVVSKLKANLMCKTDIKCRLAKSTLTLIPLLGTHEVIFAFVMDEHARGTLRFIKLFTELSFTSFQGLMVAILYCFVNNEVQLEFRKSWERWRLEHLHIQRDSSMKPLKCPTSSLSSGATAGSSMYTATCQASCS
Ubiquitin carboxyl-terminal hydrolase 2 (Homo sapiens), sequence (O75604 whole entry, looked up): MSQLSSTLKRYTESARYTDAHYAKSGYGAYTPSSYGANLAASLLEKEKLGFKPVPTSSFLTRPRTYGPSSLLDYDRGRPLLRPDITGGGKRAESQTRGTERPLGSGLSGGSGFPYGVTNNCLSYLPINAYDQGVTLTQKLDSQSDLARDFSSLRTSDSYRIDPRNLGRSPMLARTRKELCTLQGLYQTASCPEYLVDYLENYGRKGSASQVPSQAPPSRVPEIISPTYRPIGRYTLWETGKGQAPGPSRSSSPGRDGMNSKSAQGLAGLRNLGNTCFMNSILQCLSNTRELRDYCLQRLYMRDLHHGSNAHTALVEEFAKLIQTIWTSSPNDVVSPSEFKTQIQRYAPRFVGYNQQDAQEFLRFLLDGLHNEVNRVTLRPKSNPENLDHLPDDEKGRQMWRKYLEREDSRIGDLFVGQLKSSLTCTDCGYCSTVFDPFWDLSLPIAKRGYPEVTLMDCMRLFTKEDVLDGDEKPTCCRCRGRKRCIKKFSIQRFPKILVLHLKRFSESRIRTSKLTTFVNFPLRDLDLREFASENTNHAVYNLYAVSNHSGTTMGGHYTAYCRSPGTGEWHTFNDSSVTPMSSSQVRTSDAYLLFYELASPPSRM
Peptidyl-prolyl cis-trans isomerase NIMA-interacting 1 (Homo sapiens), sequence (Q13526 whole entry, looked up): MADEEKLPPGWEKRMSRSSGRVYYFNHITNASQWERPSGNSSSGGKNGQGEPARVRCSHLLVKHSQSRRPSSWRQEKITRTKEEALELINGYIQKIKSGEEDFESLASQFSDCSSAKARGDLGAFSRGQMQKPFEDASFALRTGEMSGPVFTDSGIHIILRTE
Flap endonuclease 1 (Homo sapiens), sequence (P39748 whole entry, looked up): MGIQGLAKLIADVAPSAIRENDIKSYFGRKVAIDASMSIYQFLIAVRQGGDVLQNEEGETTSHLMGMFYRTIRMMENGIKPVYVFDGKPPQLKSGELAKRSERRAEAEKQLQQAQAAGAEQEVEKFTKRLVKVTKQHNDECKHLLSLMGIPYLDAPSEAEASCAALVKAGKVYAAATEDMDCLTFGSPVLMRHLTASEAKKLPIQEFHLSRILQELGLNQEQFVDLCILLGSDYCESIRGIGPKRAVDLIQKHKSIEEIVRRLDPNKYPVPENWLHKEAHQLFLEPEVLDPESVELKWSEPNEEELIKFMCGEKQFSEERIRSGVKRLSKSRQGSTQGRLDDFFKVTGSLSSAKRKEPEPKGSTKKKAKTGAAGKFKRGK

Regarding `O=C1c2ccccc2C(=O)c2c(NCCc3ccc(O)cc3)ccc(NCCc3ccc(O)cc3)c21`, the call in [1], in assay [2], in [6], in assay [7], in assay [8] and in assay [12] was inactive. Also, the call in assay [13], in assay [14], in assay [15], in [18], in assay [22] and in assay [23] was inactive. In addition, the Potency in assay [3] is 4.65 µM (active); in [4], 4.65 µM (active); in assay [11], 2.12 µM (active); in [17] it was 14.6 µM (active); in assay [20] it was 8.91 µM (active); in assay [21], 8.91 µM (active). Further, the Potency entry in [5], in [9], in assay [10], in [16] and in [19] was “inactive” each time.
